# Bioassay records: PubChem, several laboratories
# The list is not random: actives were taken first. Their share in the collection is about 2.6%.
# EBV LMP1 NFkB = EBV LMP1-driven NF-kappaB luciferase reporter inhibitors, primary screen, cell-based, luminescence, single point | inhibition, % at 12.5 µM | 350,000 compounds, 0.69% hits | LMP1-induced NF-kappaB luciferase reporter cells | AID 504558, 2011; in the data active = inhibition above about 41%
# TWEAK Fn14 block = inhibitors of TWEAK-Fn14 signaling, primary screen, luciferase reporter cells, uHTS. AID 1159606, 2016. inhibition, % at 10 µM. 360,000 compounds, 2% hits. TWEAK-stimulated Fn14 reporter cells, luciferase luminescence, 8 h; in the data active = inhibition above about 50%
# TROY NFkB inh = inhibitors of TROY-driven NF-kB signaling, primary screen, Q293 LMP1-TROYcd cells, NF-kB luciferase, uHTS; Q293 LMP1-TROYcd NF-kB luciferase reporter, 4 h; inhibition, % at 10 µM; 360,000 compounds, 0.98% hits; AID 1347056, 2019;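 active = compounds whose plate-normalised and pattern-corrected inhibition of the luciferase reporter signal at the single screening dose is 50% or more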
# EWS-Fli inh = EWS/Fli-driven NR0B1 reporter inhibitors, primary screen, A673 cells, NR0B1 luciferase, luminescence, MLPCN library; inhibition, % at 12.6 µM; 350,000 compounds, 0.67% hits; viability-normalised;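 active = mean inhibition of at least 50% after viability correction, with every replicate also passing that limit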;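 also: firefly luciferase signal divided by Alamar Blue viability fluorescence both relative to DMSO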
# LGR2 inh = inhibitors of bursicon-induced LGR2 CRE-luciferase signal, primary screen, cell-based, HEK293, CRE-luciferase reporter, bursicon stimulation | Drosophila bursicon receptor LGR2 (rickets) | bursicon-stimulated, 4 h | inhibition, % at 9.99 µM | 380,000 compounds, 0.35% hits | AID 720647, 2013;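 active = drop in luminescence signal, shown as inhibition above about 50% in the replicate tests, limit read from the data, passing the limit was not always enough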;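 also: agonist challenge used bursicon conditioned medium at about half maximal strength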
# Numbers stand for hits; . = inactive; / = no result shown; ! = not confirmed by another sample.
SMILES,EBV LMP1 NFkB,TWEAK Fn14 block,TROY NFkB inh,EWS-Fli inh,LGR2 inh
CC(=O)NC(=C(Cl)Cl)S(=O)(=O)c1ccccc1,.,.,.,.,.
N#CC(c1ccccc1)c1ccc2c(C(F)(F)F)cc(C(F)(F)F)nc2n1 (stereo not drawn),.,53,59,/,/
COc1cc(Cn2c3ccc(NC(=O)NCc4ccc(F)cc4)cc3c(=O)n2C)ccc1F,/,.,.,51,.
C/C(=N\NC(=O)c1ccccc1Cl)c1ccccn1,.,.,.,.,.
CCN(Cc1cc(=O)n2ccsc2n1)c1cccc2ccccc12,.,97,64,.,.
O=C(N[C@@H]1CC[C@H](CCNC(=O)C2CC2)O[C@@H]1CO)c1ccncc1,/,/,/,.,.
N#Cc1c(-c2ccccc2)nc(SCc2ccc(Cl)cc2)[nH]c1=O,.,.,51.3,.,.
COC(=O)c1ccc2nc(-c3ccc(S(C)(=O)=O)cc3)cn2c1,.,.,.,.,.
c1ccc(CN2CCN(c3ncccn3)CC2)cc1,.,.,.,.,.
CNC(=O)c1nnsc1S(=O)(=O)c1ccc(Cl)cc1,67.9,58.8,69.2,57.7,102.6
CS(=O)(=O)N(Cc1ccc(Cl)cc1)c1ccc(C(=O)NCc2ccccn2)cc1,.,.,.,.,.
CN(C)Cc1c(O)ccc2cc(-c3nc4ccccc4n3C)c(=O)oc12,.,56,.,.,.
CCOC(=O)CSC1=N/C(=C\c2cccnc2)C(=O)N1c1ccc(OC)cc1,56.2,.,.,/,.
C[C@H](CO)N1C[C@H](C)[C@@H](CN(C)Cc2ccccc2)Oc2ccc(NC(=O)Nc3ccccc3)cc2CC1=O,/,/,/,.,.
O=C(OCC(=O)c1c[nH]c2ccccc12)c1cccc(S(=O)(=O)N2CCCCCC2)c1,.,52.1,.,.,.
COc1ccc(CN(C)C[C@H]2Oc3ccc(NC(=O)Cc4ccccc4)cc3C(=O)N([C@@H](C)CO)C[C@H]2C)cc1,/,/,/,/,.
COc1cccc(-c2ccc3c(c2)O[C@H](CN(C)Cc2cncnc2)[C@@H](C)CN([C@H](C)CO)S3(=O)=O)c1,/,/,/,.,.
C[C@@H]1CCCCO[C@H](CN(C)Cc2ccncc2)[C@H](C)CN([C@H](C)CO)C(=O)c2cc(NC(=O)c3ccncc3)ccc2O1,/,/,/,/,.
Cc1cccc(-c2ccc([C@H]3[C@H](CO)N4C(=O)CN(C(=O)NC5CCCCC5)C[C@@H]34)cc2)c1,/,/,/,.,.
CS(=O)(=O)N1[C@@H]2Cn3c(ccc(-c4ccccc4)c3=O)[C@H]1[C@@H](C(=O)NCC1CC1)[C@@H]2CO,/,/,/,.,.
Cc1cc(C)nc(SC2=CS(=O)(=O)c3ccccc32)n1,.,53,.,/,/
NC(=O)c1cc2ccncc2c2ccccc12,.,.,57.9,.,.
OC[C@@H](O)[C@@H](O)[C@H](O)[C@H](O)CO,47,.,.,.,/
O=C(Oc1c(Cl)cc(Cl)c2cccnc12)c1cccs1,.,109,.,/,/
C[C@@H]1CN([C@H](C)CO)C(=O)c2cc(N(C)C)ccc2O[C@@H]1CN(C)Cc1ccc(C(=O)Nc2ccccc2N)cc1,/,/,/,74,/
CCOC(=O)c1c(C)[nH]c(C(=O)OCC(=O)NC2CCS(=O)(=O)C2)c1C (stereo not drawn),.,87,/,/,.
Cc1cc(C(F)(F)F)c(C#N)c(SCC(=O)Nc2nc3ccccc3s2)n1,.,89,85,.,.
CCC(=O)NC(c1cccc([N+](=O)[O-])c1)c1c(OC(C)=O)ccc2ccccc12 (stereo not drawn),.,.,.,/,/
C[C@@H]1CCCCO[C@H](CN(C)S(=O)(=O)c2cccs2)[C@H](C)CN([C@H](C)CO)C(=O)c2cc(NC(=O)Cc3ccccc3)ccc2O1,/,/,/,.,.
COc1cc([C@@H]2[C@H]3CN(C)CC=C3C(C#N)=C(N)C2(C#N)C#N)cc2c1OCO2,.,63!,60!,.,.
